According to PubChem BioAssay AID1159580 (chemical genetic matrix, 2015):
Values joined by “and” are separate entries in the source; they are usually repeats but may differ in a detail not shown here. Equal entries are not always repeated. The whole screen tested about 5,500 compounds, of which about 2,000 (36%) were called active. Another 18% or so got no clear call; they are omitted. Cut-off read from the data, not from the text of the source: active = normalized growth mostly below about 0.91 (no sharp cut-off); inconclusive = no clear call, values can overlap the other calls; inactive = mostly above about 0.92. The list shows a part of the results.

Test: chemical genetic growth profiling, strain panel (AID 1159580);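 note: tested at 20 µM; growth read once vehicle control cultures reached saturation at 30 °C; 1 = growth at the plate median or of vehicle wells; lower values mean less growth of the strain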
Conditions: S. cerevisiae deletion strains, growth OD

Measured: normalized growth

C1CCC(C(CC2CCCCN2)C2CCCCC2)CC1 (stereo not drawn)
inactive: locus YAL030W, strain snc1, stronger effect = lower value 0.986 | locus YBL061C, strain skt5, stronger effect = lower value 0.935 | locus YBR009C, strain hhf1, stronger effect = lower value 0.955 | locus YBR171W, strain sec66, stronger effect = lower value 0.973 | locus YBR229C, strain ROT2, stronger effect = lower value 0.99 | locus YBR279W, strain paf1, stronger effect = lower value 0.969 | locus YCL011C, strain gbp2, stronger effect = lower value 0.97 | locus YCL016C, strain dcc1, stronger effect = lower value 0.955 | locus YCL061C, strain MRC1, stronger effect = lower value 0.992 | locus YCL069W, strain vba3, stronger effect = lower value 0.965 | locus YCR088W, strain abp1, stronger effect = lower value 0.96 | locus YDL005C, strain med2, stronger effect = lower value 0.983 | locus YDL040C, strain nat1, stronger effect = lower value 0.978 | locus YDL185W, strain tfp1, stronger effect = lower value 1.01 | locus YDR001C, strain nth1, stronger effect = lower value 0.967 | locus YDR159W, strain sac3, stronger effect = lower value 0.965 | locus YDR195W, strain ref2 1.13 | locus YDR297W, strain sur2, stronger effect = lower value 0.987 | locus YDR334W, strain swr1, stronger effect = lower value 0.972 | locus YDR335W, strain msn5, stronger effect = lower value 0.957 | locus YDR392W, strain spt3, stronger effect = lower value 0.871 | locus YEL003W, strain gim4, stronger effect = lower value 0.946 | locus YEL037C, strain rad23, stronger effect = lower value 0.974 | locus YEL061C, strain CIN8 (second series), stronger effect = lower value 0.973 | locus YER015W, strain faa2, stronger effect = lower value 0.979 | locus YER016W, strain bim1, stronger effect = lower value 0.972 | locus YER110C, stronger effect = lower value 0.935 | locus YER111C, strain swi4, stronger effect = lower value 0.991 | locus YER155C, strain BEM2 (second series), stronger effect = lower value 0.912 | locus YER155C, strain BEM2, stronger effect = lower value 0.957 | locus YGL078C, strain dbp3, stronger effect = lower value 0.999 | locus YGL167C, strain pmr1, stronger effect = lower value 0.989 | locus YGL173C, strain kem1, stronger effect = lower value 0.962 | locus YGL227W, strain vid30, stronger effect = lower value 0.991 | locus YGL240W, strain doc1, stronger effect = lower value 0.989 | locus YGL253W, strain hxk2, stronger effect = lower value 0.973 | locus YHR027C, strain rpn1, stronger effect = lower value 0.987 | locus YHR079C, strain IRE1 (second series), stronger effect = lower value 0.93 | locus YHR079C, strain IRE1, stronger effect = lower value 1.02 | locus YHR094C, strain hxt1, stronger effect = lower value 1.01 | locus YHR200W, strain rpn10, stronger effect = lower value 0.922 | locus YIL125W, strain kgd1, stronger effect = lower value 1.02 | locus YJL092W, strain hpr5, stronger effect = lower value 0.984 | locus YJL095W, strain BCK1 (second series), stronger effect = lower value 0.927 | locus YJL115W, strain asf1, stronger effect = lower value 0.984 | locus YJL129C, strain trk1, stronger effect = lower value 0.953 | locus YJL134W, strain LCB3, stronger effect = lower value 0.996 | locus YJL154C, strain vps35, stronger effect = lower value 0.964 | locus YJL164C, strain tpk1, stronger effect = lower value 0.968 | locus YJL166W, strain qcr8, stronger effect = lower value 0.984 | locus YJL187C, strain SWE1, stronger effect = lower value 0.973
0.0919 (active) and 1.01 (inactive): locus YHR030C, strain SLT2, stronger effect = lower value
0.169 (active) and 1.01 (inactive): locus YJL095W, strain BCK1, stronger effect = lower value
active: locus YAL013W, strain DEP1, stronger effect = lower value 0.789 | locus YAL021C, strain ccr4, stronger effect = lower value 0.628 | locus YAL026C, strain drs2, stronger effect = lower value 0.0926 | locus YBR021W, strain FUR4, stronger effect = lower value 0.219 | locus YBR023C, strain chs3, stronger effect = lower value 0.884 | locus YBR231C, strain swc5, stronger effect = lower value 0.554 | locus YCL029C, strain bik1, stronger effect = lower value 0.873 | locus YDL035C, strain GPR1, stronger effect = lower value 0.493 | locus YDL074C, strain BRE1, stronger effect = lower value 0.585 | locus YDL101C, strain DUN1, stronger effect = lower value 0.173 | locus YDL134C, strain PPH21, stronger effect = lower value 0.209 | locus YDL192W, strain arf1, stronger effect = lower value 0.0725 | locus YDR069C, strain doa4, stronger effect = lower value 0.706 | locus YDR101C, strain arx1, stronger effect = lower value 0.911 | locus YDR137W, strain rgp1, stronger effect = lower value 1.32 [resistant] | locus YDR162C, strain NBP2, stronger effect = lower value 0.0586 | locus YDR318W, strain mcm21, stronger effect = lower value 0.646 | locus YDR388W, stronger effect = lower value 0.125 | locus YDR502C, strain sam2, stronger effect = lower value 0.594 | locus YEL061C, strain CIN8, stronger effect = lower value 0.658 | locus YER167W, strain BCK2, stronger effect = lower value 0.718 | locus YFR010W, strain ubp6, stronger effect = lower value 0.601 | locus YGL086W, strain mad1, stronger effect = lower value 0.333 | locus YGL248W, strain PDE1, stronger effect = lower value 0.227 | locus YGR135W, strain pre9, stronger effect = lower value 0.501 | locus YGR252W, strain gcn5, stronger effect = lower value 0.271 | locus YHR013C, strain ard1, stronger effect = lower value 0.842 | locus YHR129C, strain ARP1, stronger effect = lower value 0.742 | locus YHR142W, strain chs7, stronger effect = lower value 0.774 | locus YIL066C, strain RNR3, stronger effect = lower value 0.504 | locus YIL073C, strain SPO22, stronger effect = lower value 0.124 | locus YIR030C, strain dcg1, stronger effect = lower value 0.897 | locus YJL168C, strain set2, stronger effect = lower value 0.731 | locus YJL187C, strain SWE1 (second series), stronger effect = lower value 0.521 | locus YJR043C, strain POL32, stronger effect = lower value 0.722
